This is an account of results in PubChem BioAssay.

Assay [1] in a line: antimalarial activity against Dd2 strain (AID 2302;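 active = growth inhibition above 50% at the single 2 µM test dose, taken to imply half-maximal potency below 2 µM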;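 note: 0% = DMSO untreated growth and 100% = chloroquine plus artemisinin killed control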). The note with it: P. falciparum Dd2 in RBCs, LDH growth readout, 72 h; at 2 µM; active compounds read high.
The nature of assay [2]: human hepatoma cell viability loss – ATP luminescence, cytotoxicity control for P. falciparum antimalarial project, primary screen (AID 2303;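 active = inhibition above 50%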;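 note: 0% = DMSO wells and 100% = digitonin-killed cells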). The note with it: HepG2 viability, 24-48 h, at 10 µM, active compounds read high.
For assay [3], the target named is L-lactate dehydrogenase (Plasmodium falciparum (isolate CDC / Honduras)) (UniProt Q27743). As to the kind of experiment: PfLDH activity inhibition – cell lysate, 3D7 strain, counter-screen for P. falciparum growth inhibition project (AID 2304).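 Note: 0% = vehicle and 100% = reference inhibitor.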 The following applies: P. falciparum 3D7 crude extract, LDH APAD/NBT absorbance; at 2 µM; active compounds read high. A general note: A counterscreen serves to expose hits that act by an unwanted route or on another target.

Assay [4] in a line: inhibition of 3D7 malaria parasite growth – strain 3D7 (AID 2306).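 Note: 0% = DMSO wells and 100% = chloroquine plus artemisinin control wells.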 The following applies: P. falciparum 3D7 erythrocytic growth, LDH absorbance, 72 h; at 2 µM; active compounds read high.
Assay [5] deals with Plasmodium falciparum protein kinase 6 (PK6, PF3D7_1337100) (UniProt Q8IDW1). As to the kind of experiment: PfPK6 kinase inhibitors, biochemical, TCAMS library (AID 1159586). The following applies: recombinant PfPK6, Kinase-Glo ATP depletion luminescence. For orientation: In Kinase-Glo more light means more ATP remaining.
Assay [6] concerns the target Protein kinase 7 (PK7), Plasmodium falciparum 3D7 (PF3D7_0213400) (UniProt Q7YTF7). Description: inhibition of Plasmodium PK7 catalytic activity – biochemical, TCAMS antimalarial set, Kinase-Glo luminescence (AID 1159587). The note with it: recombinant PfPK7, Kinase-Glo ATP depletion luminescence.
Assay [7] concerns the target Calcium-dependent protein kinase 4 (Plasmodium falciparum (isolate 3D7)) (UniProt Q8IBS5). Description: PfCDPK4 kinase inhibitors, biochemical, TCAMS library (AID 1159588; cut-off not given, nearly all actives have IC50 up to about 0.91 µM). The following applies: recombinant PfCDPK4, Kinase-Glo ATP depletion luminescence.

The inhibition is the drop in the measured response relative to a control, in per cent.

SMILES strings stand for the structures. A number with no mark means an inactive call. For part of these data: Measured potencies and affinities stand elsewhere. Activity calls are given as the source filed them. Unless noted, the rule behind the calls is not given here.

Sequence of Calcium-dependent protein kinase 4 (Plasmodium falciparum (isolate 3D7)) (Q8IBS5 whole entry, looked up): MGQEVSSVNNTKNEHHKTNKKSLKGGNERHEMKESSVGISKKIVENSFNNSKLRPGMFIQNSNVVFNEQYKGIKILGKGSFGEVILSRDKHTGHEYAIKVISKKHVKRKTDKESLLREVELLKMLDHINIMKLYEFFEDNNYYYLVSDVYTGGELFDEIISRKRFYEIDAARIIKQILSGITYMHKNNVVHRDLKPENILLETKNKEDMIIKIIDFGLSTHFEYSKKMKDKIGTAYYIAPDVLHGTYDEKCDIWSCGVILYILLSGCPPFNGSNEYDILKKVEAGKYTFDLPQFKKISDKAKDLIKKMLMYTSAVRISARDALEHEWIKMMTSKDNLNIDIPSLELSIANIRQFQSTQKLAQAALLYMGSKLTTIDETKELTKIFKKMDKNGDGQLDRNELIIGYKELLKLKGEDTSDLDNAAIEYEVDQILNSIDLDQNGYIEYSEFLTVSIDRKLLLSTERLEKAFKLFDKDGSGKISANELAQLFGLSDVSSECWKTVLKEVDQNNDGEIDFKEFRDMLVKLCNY
Sequence of Plasmodium falciparum protein kinase 6 (PK6, PF3D7_1337100) (Q8IDW1 1-305): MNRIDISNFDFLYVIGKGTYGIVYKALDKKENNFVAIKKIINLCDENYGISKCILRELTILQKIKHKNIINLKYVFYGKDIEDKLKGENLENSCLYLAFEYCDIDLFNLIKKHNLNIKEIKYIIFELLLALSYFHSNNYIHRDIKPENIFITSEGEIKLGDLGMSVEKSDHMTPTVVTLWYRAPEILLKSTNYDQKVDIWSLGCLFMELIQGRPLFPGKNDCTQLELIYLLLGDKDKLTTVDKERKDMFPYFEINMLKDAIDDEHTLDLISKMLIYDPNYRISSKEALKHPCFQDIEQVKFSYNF
Sequence of L-lactate dehydrogenase (Plasmodium falciparum (isolate CDC / Honduras)) (Q27743 whole entry, looked up): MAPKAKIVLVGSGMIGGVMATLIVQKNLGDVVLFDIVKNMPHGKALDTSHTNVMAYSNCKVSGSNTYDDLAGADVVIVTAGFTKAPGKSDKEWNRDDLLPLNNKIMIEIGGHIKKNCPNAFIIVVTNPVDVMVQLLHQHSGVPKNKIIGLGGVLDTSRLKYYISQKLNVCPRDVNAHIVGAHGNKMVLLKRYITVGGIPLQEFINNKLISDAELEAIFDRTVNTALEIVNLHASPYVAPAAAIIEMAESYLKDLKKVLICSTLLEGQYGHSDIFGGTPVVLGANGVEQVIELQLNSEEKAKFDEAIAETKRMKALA
Sequence of Protein kinase 7 (PK7), Plasmodium falciparum 3D7 (PF3D7_0213400) (Q7YTF7 1-343): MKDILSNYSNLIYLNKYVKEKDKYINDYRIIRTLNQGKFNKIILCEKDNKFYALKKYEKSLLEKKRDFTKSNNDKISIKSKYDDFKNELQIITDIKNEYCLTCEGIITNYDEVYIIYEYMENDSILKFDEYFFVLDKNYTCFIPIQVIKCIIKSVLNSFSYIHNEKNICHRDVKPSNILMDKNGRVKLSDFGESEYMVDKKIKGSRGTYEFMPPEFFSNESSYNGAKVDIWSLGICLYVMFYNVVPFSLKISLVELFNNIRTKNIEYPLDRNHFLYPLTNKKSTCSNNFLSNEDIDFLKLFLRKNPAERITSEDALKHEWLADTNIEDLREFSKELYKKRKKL

On to `CC(=O)Nc1cccc(Nc2nccc(Nc3ccc(Oc4ccccc4)cc3)n2)c1`, for which the growth inhibition in assay [1] is 99% (active); in assay [4], 101% (active). Besides, the inhibition was 15% in assay [2] and -6% in assay [3]. Moreover, the outcome in assay [5], in assay [6] and in assay [7] was inactive.

Regarding `COc1ccc(-c2cnc3ccc(N4CCCC4)nn23)cc1OC`, the growth inhibition in assay [1] and in assay [4] was 98% (active) each time. Moreover, the inhibition was 40% in assay [2] and 0% in assay [3]. Further, the result in assay [5], in assay [6] and in assay [7] was inactive.

In the case of `CC(C)(CNC(=O)[C@@H]1CCCCN1)c1nc(-c2ccc(Cl)c(O)c2)c(-c2ccncc2)[nH]1`, the growth inhibition in assay [1] was 96% (active); in assay [4] it was 97% (active). Further, the results for the inhibition in assay [2] and in assay [3] were -8% and -10%, respectively. For the same compound, the result in assay [5], in assay [6] and in assay [7] was inactive.

Turning to `CS(=O)(=O)CCNCc1cccc(-c2ccc3c(Nc4ccc(Oc5cccnc5)cc4)ccnc3c2)c1`, the growth inhibition was 99% (active) in assay [1] and 101% (active) in assay [4]. The results for the inhibition in assay [2] and in assay [3] were 27% and 4%, respectively. The result in assay [5], in assay [6] and in assay [7] was inactive.

With `Clc1ccc(-c2cnc3ccc(NCCc4cccnc4)nn23)cc1`, the growth inhibition in assay [1] is 32%; in assay [4], 97% (active). Moreover, the results for the inhibition in assay [2] and in assay [3] were 34% and -4%, respectively. Moreover, the outcome in assay [5], in assay [6] and in assay [7] was inactive.

Regarding `NCCCOc1cnc(-c2ccccc2)c2nc(-c3nonc3N)n(CCc3ccccc3)c12`, the growth inhibition in assay [1] was 86% (active); in assay [4], 93% (active). Moreover, the inhibition is 56% (active) in assay [2] and -4% in assay [3]. For the same compound, the result in assay [5], in assay [6] and in assay [7] was inactive.

In the case of `O=C(NCCN1CCCCC1)c1ccc(Nc2nccc(Nc3ccc(Oc4ccccc4)cc3)n2)cc1`, the results for the growth inhibition in assay [1] and in assay [4] were 91% (active) and 101% (active), respectively. Further, the inhibition in assay [2] is 58% (active); in assay [3], -2%. In addition, the result in assay [5], in assay [6] and in assay [7] was inactive.

Regarding `CCn1c(-c2nonc2N)nc2c(-c3cccc(NC(=O)Nc4ccc(Cl)cc4)c3)ncc(OCCCN)c21`, the figures for the growth inhibition in assay [1] and in assay [4] were 72% (active) and 96% (active), respectively. Besides, the values for the inhibition in assay [2] and in assay [3] were 26% and -1%, respectively. Also, the outcome in assay [5], in assay [6] and in assay [7] was inactive.

On to `CCn1c(-c2nonc2N)nc2c(-c3ccc(CO)o3)ncc(OCCCN)c21`, for which the growth inhibition was 97% (active) in assay [1] and 93% (active) in assay [4]. Further, the inhibition in assay [2] is -12%; in assay [3], -3%. Further, the result in assay [5], in assay [6] and in assay [7] was inactive.

Take `CC(C)(CNC(=O)C1CCN(Cc2ccoc2)CC1)c1nc(-c2ccc(Cl)c(O)c2)c(-c2ccncc2)[nH]1`: the growth inhibition was 66% (active) in assay [1] and 93% (active) in assay [4]. For the same compound, the inhibition in assay [2] was -12%; in assay [3], -2%. Further, the result in assay [5], in assay [6] and in assay [7] was inactive.

`Oc1cccc(Nc2ccnc3cc(-c4ccncc4)ccc23)c1`: the growth inhibition in assay [1] is 99% (active); in assay [4] it was 101% (active). Further, the inhibition in assay [2] was 8%; in assay [3] it was 1%. Also, the outcome in assay [5], in assay [6] and in assay [7] was inactive.

`CN1CCN(Cc2ccc(-c3ccc4c(Nc5cc(O)c(Cl)cc5F)ccnc4c3)o2)CC1`: the growth inhibition in assay [1] was 99% (active); in assay [4] it was 100% (active). Besides, the results for the inhibition in assay [2] and in assay [3] were 2% and -4%, respectively. The outcome in assay [5], in assay [6] and in assay [7] was inactive.

Consider `CN(C)CCN(C)Cc1nc(-c2ccc3c(Nc4ccc(Oc5ccccc5)cc4)ccnc3c2)cs1`, for which the growth inhibition in assay [1] and in assay [4] was 100% (active) each time. Also, the inhibition in assay [2] was 27%; in assay [3], -3%. For the same compound, the result in assay [5], in assay [6] and in assay [7] was inactive.

For the compound `CN1CCN(CCCNCc2ccc(Nc3nccc(Nc4ccc(Oc5ccccc5)cc4)n3)cc2)CC1`, the values for the growth inhibition in assay [1] and in assay [4] were 9% and 100% (active), respectively. Further, the inhibition in assay [2] is 17%; in assay [3] it was 0%. In addition, the result in assay [5], in assay [6] and in assay [7] was inactive.

As for `Oc1cc(-c2nc(C3(CNCc4ccc(Cl)cc4)CCCCC3)[nH]c2-c2ccncc2)ccc1Cl`, the figures for the growth inhibition in assay [1] and in assay [4] were 99% (active) and 100% (active), respectively. The figures for the inhibition in assay [2] and in assay [3] were 35% and 2%, respectively. Besides, the outcome in assay [5], in assay [6] and in assay [7] was inactive.

In the case of `Nc1ncc(-c2cn[nH]c2)cc1-c1nc2ncc(Cl)cc2[nH]1`, the results for the growth inhibition in assay [1] and in assay [4] were 70% (active) and 100% (active), respectively. The inhibition in assay [2] is 40%; in assay [3] it was 1%. Besides, the result in assay [5], in assay [6] and in assay [7] was inactive.

Regarding `Fc1cc(Cl)ccc1Nc1ccnc2cc(-c3ccc(CNCCN4CCOCC4)o3)ccc12`, the growth inhibition was 100% (active) in assay [1] and 101% (active) in assay [4]. Further, the figures for the inhibition in assay [2] and in assay [3] were 13% and -2%, respectively. In addition, the result in assay [5], in assay [6] and in assay [7] was inactive.

Take `CN(C)CCNCc1cccc(-c2ccc3c(Nc4ccc(Oc5ccccn5)cc4)ccnc3c2)c1`: the growth inhibition in assay [1] is 100% (active); in assay [4], 99% (active). For the same compound, the inhibition is 27% in assay [2] and 2% in assay [3]. Moreover, the outcome in assay [5], in assay [6] and in assay [7] was inactive.

With `Oc1cccc(-c2cnc3ccc(NCc4ccc(F)cc4)nn23)c1`, the growth inhibition in assay [1] is 66% (active); in assay [4], 91% (active). For the same compound, the results for the inhibition in assay [2] and in assay [3] were -5% and 2%, respectively. The result in assay [5], in assay [6] and in assay [7] was inactive.

As to `O=C(NCCN1CCC(c2ccncc2)CC1)c1ccc(Nc2nccc(Nc3ccc(Oc4ccccc4)cc3)n2)cc1`, the growth inhibition in assay [1] is 90% (active); in assay [4] it was 102% (active). For the same compound, the inhibition is 17% in assay [2] and 1% in assay [3]. The result in assay [5], in assay [6] and in assay [7] was inactive.

In the case of `CS(=O)(=O)CCNCc1cccc(-c2ccc3c(Nc4cc(O)c(Cl)cc4F)ccnc3c2)c1`, the growth inhibition in assay [1] is 100% (active); in assay [4] it was 101% (active). The inhibition in assay [2] is 9%; in assay [3], -7%. Moreover, the outcome in assay [5], in assay [6] and in assay [7] was inactive.

On to `O=C(NCCCN1CCCCC1)c1cccc(Nc2nccc(Nc3ccc(Oc4ccccc4)cc3)n2)c1`, for which the results for the growth inhibition in assay [1] and in assay [4] were 12% and 96% (active), respectively. Also, the inhibition in assay [2] was 47%; in assay [3] it was 2%. Besides, the result in assay [5], in assay [6] and in assay [7] was inactive.

As to `CN1CCC=C(C(=O)NCC(C)(C)c2nc(-c3ccc(Cl)c(O)c3)c(-c3ccncc3)[nH]2)C1`, the growth inhibition in assay [1] and in assay [4] was 96% (active) each time. Besides, the inhibition in assay [2] is 39%; in assay [3], -1%. The result in assay [5], in assay [6] and in assay [7] was inactive.

For `c1ccc(Oc2ccc(Nc3ccnc(Nc4ccc5cn[nH]c5c4)n3)cc2)cc1`, the values for the growth inhibition in assay [1] and in assay [4] were 33% and 94% (active), respectively. The inhibition in assay [2] was 6%; in assay [3], -7%. For the same compound, the result in assay [5], in assay [6] and in assay [7] was inactive.

Consider `COc1ccc(Nc2ncc3c(-c4cccc(NC(=O)Cc5cccc(O)c5)c4)c[nH]c3n2)cc1OC`, for which the growth inhibition in assay [1] was 96% (active); in assay [4] it was 101% (active). The figures for the inhibition in assay [2] and in assay [3] were 44% and -6%, respectively. In addition, the outcome in assay [5], in assay [6] and in assay [7] was inactive.

In the case of `CN(C)CCOc1ccc(-c2cc(-c3ccnc(N)n3)c(-c3ccc(Cl)c(O)c3)o2)cc1`, the growth inhibition in assay [1] is 91% (active); in assay [4], 101% (active). The values for the inhibition in assay [2] and in assay [3] were 14% and 5%, respectively. For the same compound, the result in assay [5], in assay [6] and in assay [7] was inactive.

With `Cc1ccc(O)cc1Nc1ccnc2cc(-c3cccc(CNCCS(C)(=O)=O)c3)ccc12`, the growth inhibition in assay [1] is 100% (active); in assay [4], 99% (active). Besides, the inhibition in assay [2] was 9%; in assay [3], 2%. The result in assay [5], in assay [6] and in assay [7] was inactive.

As to `COc1ccc(CNCC(C)(C)c2nc(-c3ccc(Cl)c(O)c3)c(-c3ccncc3)[nH]2)cc1`, the growth inhibition in assay [1] was 99% (active); in assay [4], 101% (active). Also, the inhibition in assay [2] is 76% (active); in assay [3], 1%. Further, the outcome in assay [5], in assay [6] and in assay [7] was inactive.

Take `CC(C)(C)CNCC(C)(C)c1nc(-c2ccc(Cl)c(O)c2)c(-c2ccncc2)[nH]1`: the figures for the growth inhibition in assay [1] and in assay [4] were 98% (active) and 101% (active), respectively. For the same compound, the inhibition is 42% in assay [2] and 5% in assay [3]. Besides, the result in assay [5], in assay [6] and in assay [7] was inactive.

Take `CS(=O)(=O)c1cccc(-c2cnc3[nH]cc(-c4cccc(CCN)c4)c3c2)c1`: the growth inhibition was 74% (active) in assay [1] and 99% (active) in assay [4]. Further, the values for the inhibition in assay [2] and in assay [3] were -12% and -5%, respectively. The outcome in assay [5], in assay [6] and in assay [7] was inactive.

For the compound `COc1cccc(Nc2nccc(-c3c(-c4cccc(NC(=O)c5c(F)cccc5F)c4)nn4ccccc34)n2)c1`, the growth inhibition in assay [1] and in assay [4] was 98% (active) in each case. In addition, the inhibition in assay [2] was 35%; in assay [3] it was -2%. Also, the outcome in assay [5], in assay [6] and in assay [7] was inactive.

For the compound `CC(C)(CNCc1ccc(Cl)cc1)c1nc(-c2ccc(Cl)c(O)c2)c(-c2ccncc2)[nH]1`, the growth inhibition in assay [1] is 98% (active); in assay [4], 101% (active). The inhibition was 86% (active) in assay [2] and 5% in assay [3]. The outcome in assay [5], in assay [6] and in assay [7] was inactive.

On to `NC(=O)c1ccccc1Nc1nc(Nc2ccn[nH]2)ncc1Cl`, for which the results for the growth inhibition in assay [1] and in assay [4] were 93% (active) and 96% (active), respectively. Further, the inhibition in assay [2] was 67% (active); in assay [3] it was -4%. The result in assay [5], in assay [6] and in assay [7] was inactive.
